Consider 59 compounds from PubChem BioAssay AID1347416 (National Center for Advancing Translational Sciences (NCATS), 2020).

Hit rate of the full screen: of about 4,100 compounds, about 1,600 (39%) were called active. Another 25% or so got no clear call; they are omitted. Some of the results follow. Unmarked numbers belong to inactive results. Calls follow the shape of the dose curve; as a rule, active = well fitted inhibition curve with a large enough effect; inconclusive = small, poorly fitted or top-dose-only effect; inactive = no such curve, though single readings can be large or run the other way.
% is scaled to controls: 0 for no effect and ±100 for the full control effect; potency is read from the fitted curve at half-maximal effect.

A short description of the experiment: qHTS Validation assay for Inhibitors of Plasmodium falciparum Dd2 growth in vitro. Also: nearly all actives have a fitted effect of over 70% in size. The settings on record: P. falciparum Dd2 in RBCs, SYBR Green growth, 72 h; series mostly up to 28.7 µM; activity change, negative = inhibition: at the top concentration. In outline:
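P. falciparum Dd2-infected red blood cells (2.5% hematocrit, 0.3% parasitemia) grown 72 h at 37 °C under 5% O2 with compounds in a titration, 29 uM to 0.5 nM final. Growth read as SYBR Green-1 fluorescence after ~16 h lysis; artesunate 300 nM as positive control.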
On to `CCOC(=O)c1[nH]c(Cc2[nH]c(C(=O)OCC)c(C)c2CCC(=O)OC)c(CCC(=O)OC)c1C`, for which the Potency is 5.31 µM (active).
As for `CNC(=O)c1cc(-c2ccncc2)cc2c1OCCN2Cc1cccnc1`, the “activity change, negative = inhibition” value is -14.5% [at 43.1 µM].
With `O=C(NCc1ccco1)c1ccc2c(c1)N(Cc1ccc(F)cc1)C(=O)c1ccccc1S2(=O)=O`, the “activity change, negative = inhibition” value was -17.7%.
As for `CCc1cccc2c(C(CC(=O)N3CCC(C)CC3)c3cccc(C)c3)c[nH]c12` (centres undefined), the Potency is 4.73 µM (active).
With `Oc1cccc(C(Nc2nccs2)c2ccc3cccnc3c2O)c1` (centres undefined), the Potency is 7.5 µM (active).
On the same count and under the same terms, next, `CC(=O)c1sc2c(c1C)c(=O)n(-c1ccc(Cl)cc1)c(=O)n2Cc1cc(=O)n2cc(Cl)ccc2n1`: 7.5 µM (active).
As to `CSc1nnc2c3c4c(sc3c(=O)n(-c3ccccc3)n12)CC(C)(C)OC4`, the “activity change, negative = inhibition” value is 1.3%.
Take `COc1ccc(C(=O)N2CCCn3cc(-c4ccccc4F)nc32)cn1`: the “activity change, negative = inhibition” value was 19.7%.
Turning to `CCCc1noc(-c2cccn3c(CNC(=O)c4ccccc4OCC)nnc23)n1`, the “activity change, negative = inhibition” value is -8.26%.
For the compound `COc1ccc(-c2ccc3ncc(Nc4cccc(C(F)(F)F)c4)n3n2)cn1`, the Potency is 12.2 µM (active).
For the compound `CCOC(=O)c1c(C)c(-c2ccccc2)n(CC(=O)NC2CCCCCC2)c1C`, the “activity change, negative = inhibition” value is -7.27%.
As to `CC(C)(C)CC(C)(C)c1ccc(O)c(Cc2ccc(Cl)cc2Cl)c1`, the Potency was 1.68 µM (active).
Consider `COc1cccc(C2C(C(=O)Nc3ccc(C)cc3C)=C(C)Nc3c(C(=O)Nc4ccccc4)cnn32)c1` (centres undefined), for which the Potency was 2.11 µM (active).
The same measure, in the same setting: next, `Fc1ccc(N2CCN(Cc3cccn3-c3nnc(N4CCN(C5CCCCC5)CC4)s3)CC2)cc1`: 11.9 µM (active); `Cc1ccc(CN2CCCN(Cc3ccncc3)C(c3ccccc3)CC(=O)NCC2)s1` (centres undefined): 2.66 µM (active).
Consider `CC1=C[C@@H](CNC2CC2)[C@H](C(C)C)C[C@H]1Cc1nnc(-c2ccc(C)cc2)o1`, for which the Potency is 17.2 µM (active).
For the compound `Cc1cccc(OCCc2noc(C3CCN(C(=O)c4n[nH]c(=O)c5ccccc45)C3)n2)c1` (centres undefined), the “activity change, negative = inhibition” value was -9.66%.
Regarding `O=C(c1nnc(COc2ccc(OC(F)(F)F)cc2)n1-c1ccccc1)N1CCC[C@@H]1C(c1ccccc1)c1ccccc1`, the Potency is 8.41 µM (active).
Same read-out and setting: next, `COc1ccc(CCn2c(=N)c(C(=O)NCCN3CCOCC3)cc3c(=O)n4cccc(C)c4nc32)cc1OC`: 13.3 µM (active).
The same measure, in the same setting: next, `Cc1ncc(CN2CCC(C(=O)Nc3ccc(-n4cccn4)cc3)CC2)s1`: 4.73 µM (active); `CCOCCCNc1nc2cc(OC)c(OC)cc2c2nc(-c3ccccc3)nn12`: 0.211 µM (active).
For `COCCN1Cc2ccc(NCC(C)C)nc2C(C)(C(=O)Nc2ccncc2)C1` (centres undefined), the Potency is 21.7 µM (active).
On the same count and under the same terms, next, `CCCc1nc2ccc(NC(=O)c3cccs3)cc2c(=O)n1Cc1ccc(Cl)cc1`: 8.41 µM (active).
Turning to `CCOc1ccc(-c2cn3c(n2)sc2cc(C(=O)NC(C)C45CC6CC(CC(C6)C4)C5)ccc23)cc1` (centres undefined), the Potency was 5.96 µM (active).
In the case of `COc1ccc(CNC(=O)CCCn2c(=O)c3cccn3c3ccc(F)cc32)cc1OC`, the “activity change, negative = inhibition” value was -21.9%.
Turning to `CCOc1ccc(CNC(=O)CN2N=C(c3ccccc3)CCC2=O)cc1OC`, the “activity change, negative = inhibition” value was -2.34%.
For `CNC(=O)c1cc(-c2ccc([S+](C)(=O)[O-])cc2)cc2c1OCCN2Cc1cccnc1`, the “activity change, negative = inhibition” value was -24.3% [at 43.1 µM].
Consider `COc1ccc(C(=O)NCc2nnc3ccc(-c4ccc(F)cc4)nn23)c(OC)c1`, for which the “activity change, negative = inhibition” value was 1.1%.
In the case of `COc1cccc(NC(=O)CSc2nc(=O)[nH]c3c2CCCC3)c1`, the “activity change, negative = inhibition” value was -1.41%.
Consider `COCCn1c(=O)n([C@H]2CCCN(C(=O)CC3CCCCC3)C2)c2ncccc21`, for which the “activity change, negative = inhibition” value is 8.85%.
Same read-out and setting: next, `CC(C)(C)c1ccc(N2C(=O)CSC2c2cccnc2)cc1` (centres undefined): -11.4%; `CCCc1noc(-c2ccn3c(CNC(=O)c4ccc5ccccc5n4)nnc3c2)n1`: -9.45%.
As for `CCOC(=O)c1c(-c2ccccc2)oc2ccc(O)c(CN3CCCC3)c12`, the Potency was 0.596 µM (active).
As to `O=C(CC(c1ccc(F)cc1)c1cn(Cc2ccccc2)c2ccc([N+](=O)[O-])cc12)N1CCOCC1` (centres undefined), the Potency was 9.44 µM (active).
On the same count and under the same terms, next, `N#Cc1ccc(CN2CC[C@@H]3C(=O)NCCCCCCN(Cc4ccncc4)[C@@H]3C2)cc1`: 10.6 µM (active).
On to `CC(=O)Nc1ccc(Nc2cc(C)nc(Nc3ccc(NC(C)=O)cc3)n2)cc1`, for which the Potency is 3.35 µM (active).
Same read-out and setting: next, `COc1ccc(C2C=C(c3ccc(Cl)cc3)Nc3nc(-c4ccc(Cl)cc4)nn32)cc1` (centres undefined): 0.237 µM (active).
With `COc1cc(C2NC(=O)c3c(sc4c3CCN(C)C4)N2)cc(OC)c1OC` (centres undefined), the “activity change, negative = inhibition” value is 12.5%.
Consider `COCCNC(=O)[C@H]1C[C@H](Oc2ccccc2)CN1C(=O)c1ccccc1OC`, for which the “activity change, negative = inhibition” value was 14.8%.
For `CC(C)CNC(=O)c1ccc2c(c1)NC(C)(CNc1ccccc1)CO2` (centres undefined), the “activity change, negative = inhibition” value was 12.1% [at 43.1 µM].
With `COc1ncccc1-c1nc(-c2c(C)noc2C)cc2c1cc(-c1ccccc1)n2C`, the Potency is 13.7 µM (active).
With `CC(=O)Nc1ccc(NC(=O)Cn2ccn3nc4c(c3c2=O)CCCCC4)cc1`, the “activity change, negative = inhibition” value was 38.6%.
The same measure, in the same setting: next, `CNC(=O)c1cnc2c(c1)N(C(=O)Cc1ccc(C(C)C)cc1)CCC2`: 23.4% [at 43.1 µM].
Take `COc1cccc(CN2CCC3(CC2)OC(=O)N(Cc2ccccc2)C3(C)c2ccccc2)c1` (centres undefined): the Potency was 15 µM (active).
Same read-out and setting: next, `O=C(NC(c1ccc(Cl)cc1)c1cc(Cl)c2cccnc2c1O)c1cccnc1` (centres undefined): 5.96 µM (active); `CC(=O)N1c2c(cc(Br)cc2S(=O)(=O)N2CCN(c3cc(C)ccc3C)CC2)CC1C` (centres undefined): 11.9 µM (active); `CC1=C(C(=O)Nc2ccc(C)cc2C)C(c2cc(Br)ccc2F)n2ncc(C(=O)Nc3ccc(C)cc3)c2N1` (centres undefined): 1.5 µM (active).
On the same count and under the same terms, next, `CCOC(=O)C1CCN(C(=O)c2cc3c(n2C)CCN(Cc2ccccc2)C3)CC1`: 10.6 µM (active); `CCOC(=O)c1ccc(NC2=CC(c3ccc(F)cc3)N(c3ccc(C(=O)OCC)cc3)C2=O)cc1` (centres undefined): 8.41 µM (active); `CC(C)c1ccccc1NC(=O)Cn1cccc1-c1nc(-c2ccc(F)cc2)no1`: 2.99 µM (active).
On to `Cc1noc(C)c1S(=O)(=O)N1CCCN(Cc2ccncc2)C(c2ccccc2)CC(=O)NCC1` (centres undefined), for which the Potency is 7.5 µM (active).
For `COc1ccc(C(=O)N2CCC3(CC2)CC(C(C)C)=NO3)cc1`, the “activity change, negative = inhibition” value is 31.2% [at 43.1 µM].
Take `COc1ccc(NC(=O)CCn2ccn3nc4c(c3c2=O)CCCC4)cc1OC`: the “activity change, negative = inhibition” value was 13.3%.
As for `O=C1CC(c2ccccc2)N(Cc2ccncc2)CCCN(C(=O)Nc2ccccc2F)CCN1` (centres undefined), the Potency was 1.68 µM (active).
For the compound `CCO[C@@H]1OC(C(=O)N2CCN(Cc3ccc4c(c3)OCO4)CC2)=C[C@H](c2cn(C(C)=O)c3ccccc23)[C@H]1CCCO`, the Potency was 9.44 µM (active).
For the compound `CCC(=O)N1CCCCCCN(C)C(=O)[C@@H]2CCC[C@@H]21`, the “activity change, negative = inhibition” value is 9.66%.
For the compound `CCc1c(C)c(C#N)c2nc3ccccc3n2c1NCC1CCCO1` (centres undefined), the Potency was 2.99 µM (active).
On the same count and under the same terms, next, `CC1(c2ccccc2)N(Cc2ccc(O)cc2)C(=O)OC12CCN(Cc1c[nH]c3ccccc13)CC2` (centres undefined): 5.31 µM (active).
Take `O=C(CCC[C@H]1NC[C@@H]2C[C@H]1CN(Cc1ccccc1)C2)NCCCN1CCCc2ccccc21`: the Potency was 10.6 µM (active).
